Assay results published in PubChem BioAssay AID1159580 (chemical genetic matrix, 2015).
The campaign covered roughly 5,500 compounds. About 2,000 (36%) were called active. Not shown: some 18% with an inconclusive outcome. Rule as the data show it: active = normalized growth mostly below about 0.91 (no sharp cut-off); inconclusive = no clear call, values can overlap the other calls; inactive = mostly above about 0.92. The list shows a part of the results.

Experiment: chemical genetic growth profiling, strain panel (AID 1159580);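 also: tested at 20 µM; growth read once vehicle control cultures reached saturation at 30 °C; 1 = growth at the plate median or of vehicle wells; lower values mean less growth of the strain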
Conditions: S. cerevisiae deletion strains, growth OD
[1] = locus YDR150W, strain NUM1, active compounds read low
[2] = locus YGR078C, strain PAC10, active compounds read low
[3] = locus YJR075W, strain HOC1, active compounds read low
[4] = locus YMR263W, strain SAP30, active compounds read low
[5] = locus YNL153C, strain GIM3, active compounds read low
[6] = locus YPL055C, strain LGE1, active compounds read low

Measured: normalized growth

CCC(=O)N1CCN(C(=O)c2ccccc2)CC1
inactive: locus YAL040C, strain CLN3, active compounds read low 1.04 | locus YCL061C, strain MRC1 (second series), active compounds read low 0.992 | [1] 1.01 | locus YDR363W, strain ESC2, active compounds read low 0.993 | locus YER002W, strain NOP16, active compounds read low 1 | [2] 0.989 | [3] 1.02 | [4] 0.994 | [5] 1.05 | locus YNL175C, strain NOP13, active compounds read low 1.02 | locus YNL197C, strain WHI3, active compounds read low 0.983 | locus YNL224C, strain SQS1, active compounds read low 0.994 | locus YOR083W, strain WHI5 (second series), active compounds read low 1.03 | [6] 1

O=C(CCCCCCCCC(=O)c1ccccc1)c1ccccc1
inactive: locus YAL013W, strain DEP1, active compounds read low 0.996 | locus YBR229C, strain ROT2, active compounds read low 1 | locus YCL061C, strain MRC1, active compounds read low 1.01 | locus YDL101C, strain DUN1, active compounds read low 1.01 | [1] 0.918 | locus YEL061C, strain CIN8, active compounds read low 1.01 | [2] 1.02 | locus YHR030C, strain SLT2, active compounds read low 0.964 | locus YHR087W, strain rtc3, active compounds read low 1.05 | locus YJL187C, strain SWE1, active compounds read low 1.02 | locus YJR043C, strain POL32, active compounds read low 1.01 | [3] 0.987 | locus YLR039C, strain RIC1, active compounds read low 1.04 | locus YLR058C, strain SHM2 (second series), active compounds read low 0.998 | locus YLR085C, strain ARP6, active compounds read low 0.998 | locus YLR262C, strain YPT6, active compounds read low 1.04 | locus YML094W, strain GIM5, active compounds read low 1.01 | locus YMR219W, strain ESC1, active compounds read low 0.999 | [4] 1 | [5] 0.994 | locus YNL298W, strain CLA4 (second series), active compounds read low 1.05 | locus YNL322C, strain KRE1, active compounds read low 1 | locus YNR030W, strain Alg12, active compounds read low 1.01 | locus YOL006C, strain TOP1, active compounds read low 1.01 | [6] 0.981 | locus YPL241C, strain CIN2, active compounds read low 1 | locus YPR135W, strain CTF4, active compounds read low 1
